Out of some 220,000 compounds screened, about 910 (0.41%) were called active.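 The calls were made as follows: active = primary inhibition above the hit cutoff, then over 50% inhibition at one or more dose response concentrations (cut at about 23% in these data, passing the limit was not always enough); inconclusive = conflicting primary data, or primary hits not chosen for dose response; inactive = low primary inhibition, or under 50% at every dose.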 The entries come from a sample that favours actives as a whole. Entries with a potency or affinity are not part of this list.

For orientation: inhibition means the relative decrease from the control value, in per cent.

In this assay the target is Aminopeptidase N (Plasmodium falciparum (isolate 3D7)) (UniProt O96935). Kind of assay: P. falciparum M1AAP inhibitors, biochemical, fluorogenic H-Leu-NHMec substrate, 1536-well (AID 1445).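 Also: plate controls were DMSO full reaction for no effect and no enzyme background for full effect.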 Conditions: recombinant M1AAP, H-Leu-NHMec fluorogenic kinetic assay; at 30 µM, stronger effect = higher value unless noted.
Aminopeptidase N (Plasmodium falciparum (isolate 3D7)), sequence (O96935 whole entry, looked up): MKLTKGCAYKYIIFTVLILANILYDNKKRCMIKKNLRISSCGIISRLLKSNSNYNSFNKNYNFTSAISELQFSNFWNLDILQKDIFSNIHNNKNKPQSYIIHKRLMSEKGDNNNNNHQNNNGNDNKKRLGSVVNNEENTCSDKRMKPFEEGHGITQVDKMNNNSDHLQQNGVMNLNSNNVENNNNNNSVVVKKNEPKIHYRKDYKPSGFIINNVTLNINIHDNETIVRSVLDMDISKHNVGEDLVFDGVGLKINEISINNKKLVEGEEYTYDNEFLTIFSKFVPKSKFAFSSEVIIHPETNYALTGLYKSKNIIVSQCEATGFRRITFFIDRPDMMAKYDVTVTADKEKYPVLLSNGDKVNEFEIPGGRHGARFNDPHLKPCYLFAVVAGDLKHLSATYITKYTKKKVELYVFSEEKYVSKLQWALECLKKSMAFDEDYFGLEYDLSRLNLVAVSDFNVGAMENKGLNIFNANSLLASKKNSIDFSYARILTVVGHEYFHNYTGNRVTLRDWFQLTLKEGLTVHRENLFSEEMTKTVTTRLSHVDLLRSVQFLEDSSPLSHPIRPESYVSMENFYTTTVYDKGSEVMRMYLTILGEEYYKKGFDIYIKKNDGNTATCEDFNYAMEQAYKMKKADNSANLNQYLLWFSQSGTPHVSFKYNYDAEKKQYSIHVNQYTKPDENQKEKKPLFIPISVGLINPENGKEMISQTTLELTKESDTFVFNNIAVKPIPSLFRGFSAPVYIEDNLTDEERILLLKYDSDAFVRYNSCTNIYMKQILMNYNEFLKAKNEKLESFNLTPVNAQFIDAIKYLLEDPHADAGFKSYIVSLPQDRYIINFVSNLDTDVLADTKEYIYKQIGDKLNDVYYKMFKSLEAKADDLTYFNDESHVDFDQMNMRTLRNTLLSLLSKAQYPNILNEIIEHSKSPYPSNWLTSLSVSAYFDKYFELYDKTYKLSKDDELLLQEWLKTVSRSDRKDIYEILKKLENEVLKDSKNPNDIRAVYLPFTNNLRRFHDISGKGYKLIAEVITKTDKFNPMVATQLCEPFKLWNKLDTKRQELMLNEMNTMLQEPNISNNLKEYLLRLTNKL
For `O=C(O)c1cccc(S(=O)(=O)Nc2ccccc2Cl)c1`, the inhibition was 0.86% (inactive). `CCOC(=O)C1(CCOc2ccccc2)CCN(Cc2cnc(C)[nH]2)CC1`: the inhibition was 6.06% (inactive). For the compound `O=C(N1CCOCC1)N1CCC(NC(=O)C23CC4CC(CC(C4)C2)C3)CC1`, the inhibition was -1.68% (inactive).

Consider `CCOc1ccc(/C=C2/SC(=S)N(C(C(=O)O)c3ccccc3)C2=O)cc1OCC` (stereo not given), for which the inhibition was 12.1% (inactive). In the case of `Cc1cc(NC(=O)Nc2cccs2)no1`, the inhibition is 6.28% (inactive). Consider `N#Cc1c(NC(=O)C2CCCO2)sc2c1CCCCCC2` (stereo not given), for which the inhibition is 3.88% (inactive).

As to `O=C(O)C(CC1CCCCC1)N1CCS(=O)(=O)CC1` (stereo not given), the inhibition is -6% (inactive).

On to `NS(=O)(=O)c1ccc(-c2ccc(/C=N/NC(=O)c3ccccc3O)o2)cc1`, for which the inhibition was 11.7% (inactive). In the case of `Cc1nc(CNC(=O)c2cc(COc3ccc(F)cc3Cl)on2)cs1`, the inhibition is 3.28% (inactive). As to `CN(C)c1ccc(/C=N/NC(=O)c2cccc(N3CCCC3=O)c2)cc1`, the inhibition was 4.11% (inactive). Regarding `Cc1ccc(NC(=O)CN2C(=O)c3ccccc3C2=O)nc1`, the inhibition was 1.04% (inactive). `O=c1[nH]c(SCc2ccccc2Cl)nc2c1CCC2`: the inhibition was -1.92% (inactive).

Regarding `CCCCn1c(SCC(=O)Nc2nccs2)nc2ccccc2c1=O`, the inhibition is 1.43% (inactive). Turning to `O=C(CCC(=O)N(CC(=O)NC1CCCC1)Cc1ccc2c(c1)OCO2)Nc1ccccn1`, the inhibition was 26.2% (active). `c1ccc(-c2ccc(CN3C[C@@H]4C(c5ccccc5)C5(c6ccccc6)CC4(C5)[C@H]3c3ccccc3)cc2)cc1` (stereo not given in full): the inhibition is -2.33% (inactive). With `CCCC1=[N+](CC(C)=O)CCn2c(C)ccc21`, the inhibition was 6.47% (inactive). On to `CCCn1c2ccccc2c2nnc(SCC(=O)Nc3cc(C)on3)nc21`, for which the inhibition was 10.3% (inactive). Consider `Cc1ccc(NC(=O)c2ccccc2NS(=O)(=O)c2ccc(F)cc2)cc1S(=O)(=O)N1CCCCC1`, for which the inhibition was 14.4% (inactive). For `CCN(CC)CCCOC(=O)c1ccc(OC)cc1O`, the inhibition is 1.55% (inactive). Regarding `CCCCC(=O)NC(NC(=O)CCCC)c1ccc(OCC(C)C)c(OC)c1`, the inhibition was 4.4% (inactive). For `N#C/C(=C/c1ccc(F)cc1)S(=O)(=O)c1ccccc1`, the inhibition was -4.5% (inactive).

In the case of `O=C(CSc1nc2ccccc2nc1SCC(=O)N1CCOCC1)N1CCOCC1`, the inhibition is 6.36% (inactive).

As to `CC(=O)c1ccc(OCc2cc([N+](=O)[O-])cc3c2OCOC3)cc1`, the inhibition is 0.98% (inactive).

Take `COc1cc2nc(C3CCC3)n(NC(=O)c3ccco3)c(=O)c2cc1OC`: the inhibition was 11.3% (inactive). Regarding `CCN(CC)CCC(=O)Nc1cccc2c1C(=O)c1ccccc1C2=O`, the inhibition was 7.62% (inactive). Then `N=c1c(C(=O)NCc2ccco2)cc2c(=O)n3ccccc3nc2n1Cc1ccccc1`, with 11.6% (inactive); and `O=C(N/N=C/c1cc([N+](=O)[O-])ccc1O)c1ccncc1`, with 18.8% (inactive).

Regarding `CCCCN(CC)CCCNC(=O)c1cc2cc3ccc(OC)cc3nc2o1`, the inhibition is 29.5% (inactive).

Turning to `Cc1cc(=O)n(-c2ccc(Cl)cc2)c(=O)[nH]1`, the inhibition is -2% (inactive). `Nc1nonc1C(=O)N/N=C/c1ccc(Br)o1`: the inhibition is 15.9% (inactive).
